Experimental findings from PubChem BioAssay (NCATS) are described below.

The structures appear in SMILES notation. A number with no mark means an inactive call. Results filed as inconclusive are left out. Activity calls are given as the source filed them. Unless noted, calls follow the shape of the dose curve; as a rule, active = well fitted curve in either direction with a large enough effect (not every such curve was filed as active); inconclusive = small, poorly fitted or top-dose-only effect, or another doubt; inactive = flat fitted curve, though single readings scatter.

For test [1], the target named is Lysosomal acid glucosylceramidase (Homo sapiens) (UniProt P04062). Description: Glucocerebrosidase-p2 (AID 348; in the data active = potency below about 10 µM; also: potency is read from the fitted curve at half-maximal effect). Particulars: purified GBA, blue fluorogenic substrate, 40 min. Summed up: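 Compounds titrated from 0.6 nM upwards against 0.2 nM enzyme in pH 5.9 citric acid/KH2PO4, taurocholate, tween-20; blue fluorogenic substrate 80 uM, 40 min room temperature, stopped and read Ex 365/Em 440 for AC50.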
Sequence of Lysosomal acid glucosylceramidase (Homo sapiens) (P04062 whole entry, looked up): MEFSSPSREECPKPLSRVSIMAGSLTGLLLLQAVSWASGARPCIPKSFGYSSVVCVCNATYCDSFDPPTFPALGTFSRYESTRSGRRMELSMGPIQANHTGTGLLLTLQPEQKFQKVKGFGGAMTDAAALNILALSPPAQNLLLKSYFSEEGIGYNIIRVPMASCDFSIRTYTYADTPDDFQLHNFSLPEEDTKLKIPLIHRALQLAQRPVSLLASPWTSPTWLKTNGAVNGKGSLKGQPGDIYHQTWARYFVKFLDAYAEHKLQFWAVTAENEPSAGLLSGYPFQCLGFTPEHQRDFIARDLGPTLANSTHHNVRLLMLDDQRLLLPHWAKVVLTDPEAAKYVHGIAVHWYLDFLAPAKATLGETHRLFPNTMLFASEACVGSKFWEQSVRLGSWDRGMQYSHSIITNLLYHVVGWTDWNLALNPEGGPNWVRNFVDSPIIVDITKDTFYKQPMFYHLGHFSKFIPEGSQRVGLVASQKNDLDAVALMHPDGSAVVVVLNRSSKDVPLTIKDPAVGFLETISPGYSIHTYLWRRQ

Test [2] in a line: AP1 Signaling Pathway (AID 357).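 Also: ME-180 reporter cells stimulated with EGF at its EC50 level; % is scaled to controls: 0 for no effect and ±100 for the full control effect.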 The conditions noted are these: ME-180 AP-1-bla reporter, EGF-induced, beta-lactamase ratio, 5 h; at 7.69 µM (top of the series) unless noted. The gist of the method:
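Modulation of EGF-driven AP-1 transcription was assessed with a beta-lactamase reporter in ME-180 cells. Compound and EC50 EGF were co-incubated 5 hours at 37 °C before 2.5-hour CCF4 loading at room temperature and dual-emission reading.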

Test [3] concerns the target Cytochrome P450 1A2 (Homo sapiens) (UniProt P05177). Description: p450-cyp1a2 (AID 410; calls by dose curve; also: potency is read from the fitted curve at half-maximal effect). Particulars: recombinant CYP1A2, luciferin-ME demethylation, luminescence; series mostly up to 57 µM. The gist of the method:
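20nM CYP1A2 with 100uM Luciferin-ME (at Km) in 100mM KPO4; compound preincubated 10 min, NADPH regeneration added, 60 min at room temperature. Luciferin quantified by luminescence after detection reagent; normalized to 57 uM furafylline.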

Test [4] is described as follows: NFAT Signaling Pathway (AID 444).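 Also: carbachol stimulus at about its EC50 of 1 µM final; % is scaled to controls: 0 for no effect and ±100 for the full control effect.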 Particulars: Jurkat NFAT-bla M1, carbachol, beta-lactamase ratio, 5 h; at 7.69 µM (top of the series) unless noted. Summed up:
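Read-out: CCF4 FRET ratio (460 nm/530 nm) after 1 h RT dye loading, used for %activity and AC50 from titration series. Cells: Jurkat NFAT-β-lactamase/M1 line, treated with compound plus 1 uM carbachol for 5 h, 37 °C.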

Test [5] in a line: Stat Signaling Pathway (AID 446).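 Also: ME-180 cervical cancer cells given 40 pM IL-6 alongside compound; SIE-controlled beta-lactamase reporter measured as 460/530 nm FRET emission ratio; % is scaled to controls: 0 for no effect and ±100 for the full control effect.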 The conditions noted are these: ME-180 (cervical carcinoma) SIE beta-lactamase reporter, IL-6 stimulated, 5 h; at 7.69 µM (top of the series) unless noted. The gist of the method:
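ME-180 cells carrying a SIE-driven beta-lactamase reporter are stimulated with 40 pM IL-6 for 5 h at 37C in the presence of compound. The 460/530 nm FRET substrate ratio is read after 2.5 h at RT. Data are normalised to 300 pM IL-6 and to 125 nM JAK inhibitor controls.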

Test [6] deals with Glucocorticoid receptor (Homo sapiens) (UniProt P04150). As to the kind of experiment: GR-GFP Redistribution (AID 450;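 active = compounds whose dose series gives a full or clear partial fitted curve of increased nuclear translocation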; also: potency is read from the fitted curve at half-maximal effect). The conditions noted are these: U2OS GR-GFP nuclear translocation, laser cytometry, 2 h.
Sequence of Glucocorticoid receptor (Homo sapiens) (P04150 whole entry, looked up, the tested form may be a part): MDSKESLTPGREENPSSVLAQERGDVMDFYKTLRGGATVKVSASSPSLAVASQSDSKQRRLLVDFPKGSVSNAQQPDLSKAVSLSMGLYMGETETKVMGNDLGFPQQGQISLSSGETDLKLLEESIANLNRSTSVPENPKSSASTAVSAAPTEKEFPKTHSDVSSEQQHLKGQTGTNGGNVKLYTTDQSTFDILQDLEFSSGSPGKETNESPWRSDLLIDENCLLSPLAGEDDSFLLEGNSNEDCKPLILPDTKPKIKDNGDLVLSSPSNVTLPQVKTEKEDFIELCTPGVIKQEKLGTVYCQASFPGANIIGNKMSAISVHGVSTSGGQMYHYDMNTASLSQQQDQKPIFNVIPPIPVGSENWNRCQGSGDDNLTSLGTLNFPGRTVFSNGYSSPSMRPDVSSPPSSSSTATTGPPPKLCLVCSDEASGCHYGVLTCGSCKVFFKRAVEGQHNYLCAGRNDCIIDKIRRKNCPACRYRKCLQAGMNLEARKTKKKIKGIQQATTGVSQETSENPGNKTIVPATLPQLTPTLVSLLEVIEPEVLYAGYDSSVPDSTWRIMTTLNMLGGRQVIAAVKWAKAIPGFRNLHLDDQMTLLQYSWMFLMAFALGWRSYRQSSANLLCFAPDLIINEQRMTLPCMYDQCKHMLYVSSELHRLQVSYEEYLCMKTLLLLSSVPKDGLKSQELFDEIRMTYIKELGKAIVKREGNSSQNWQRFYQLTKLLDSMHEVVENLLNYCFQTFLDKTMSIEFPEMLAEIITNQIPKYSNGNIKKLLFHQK
Test [7] shares this target. As to the kind of experiment: GR-EFC Redistribution (AID 451; calls by dose curve; also: potency is read from the fitted curve at half-maximal effect). Particulars: CHO-K1 GR-EFC translocation, beta-gal luminescence, 2 h. The gist of the method: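 Translocation of GR-ED fusion to nuclear EA restores b-gal, read by luminescence after 1 h room-temperature detection. Engineered CHO-K1 biosensor cells, 1,000/well, exposed 2 h at 37 C to titrations up to 46 uM final.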

Test [8] addresses Mitogen-activated protein kinase 10 (Mus musculus) (UniProt Q61831). As to the kind of experiment: JNK3 AlphaScreen Assay (AID 530).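 Also: kinase came from lysate of stimulated human HepG2 cells; signal reports phosphorylation of biotinylated GST-cJun 1-79 at Ser73 with 10 µM ATP; % is scaled to controls: 0 for no effect and ±100 for the full control effect.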 The conditions noted are these: JNK3 lysate, c-Jun phosphorylation; series mostly up to 57.1 µM. Summed up:
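Compound titrations were preincubated 15 minutes at room temperature with substrate, antibody and pre-activated JNK3-containing HepG2 lysate. Reactions were started with 10 uM ATP and stopped with EDTA-containing bead buffer for AlphaScreen detection.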

The target of test [9] is 3',5'-cyclic-AMP phosphodiesterase 4B (Homo sapiens) (UniProt Q07343). As to the kind of experiment: qHTS Assay for Inhibitors of PDE-IV (AID 607; active = well fitted activation curve with a large enough effect in the main read-out, with a control signal flat, not every such curve was filed as active; also: % of control where 0% means no effect). Particulars: HEK293 ACTOne CNG channel cells, membrane potential fluorescence; series mostly up to 22.9 µM. The gist of the method: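 HEK293 ACTOne cells with CNG channel (1000/well), endogenous PDE4; membrane potential dye, compounds up to 22.9 uM final. Fluorescence Ex 535/Em 590; RO 20-1724 (100 uM final) as reference.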
Sequence of 3',5'-cyclic-AMP phosphodiesterase 4B (Homo sapiens) (Q07343 whole entry, looked up): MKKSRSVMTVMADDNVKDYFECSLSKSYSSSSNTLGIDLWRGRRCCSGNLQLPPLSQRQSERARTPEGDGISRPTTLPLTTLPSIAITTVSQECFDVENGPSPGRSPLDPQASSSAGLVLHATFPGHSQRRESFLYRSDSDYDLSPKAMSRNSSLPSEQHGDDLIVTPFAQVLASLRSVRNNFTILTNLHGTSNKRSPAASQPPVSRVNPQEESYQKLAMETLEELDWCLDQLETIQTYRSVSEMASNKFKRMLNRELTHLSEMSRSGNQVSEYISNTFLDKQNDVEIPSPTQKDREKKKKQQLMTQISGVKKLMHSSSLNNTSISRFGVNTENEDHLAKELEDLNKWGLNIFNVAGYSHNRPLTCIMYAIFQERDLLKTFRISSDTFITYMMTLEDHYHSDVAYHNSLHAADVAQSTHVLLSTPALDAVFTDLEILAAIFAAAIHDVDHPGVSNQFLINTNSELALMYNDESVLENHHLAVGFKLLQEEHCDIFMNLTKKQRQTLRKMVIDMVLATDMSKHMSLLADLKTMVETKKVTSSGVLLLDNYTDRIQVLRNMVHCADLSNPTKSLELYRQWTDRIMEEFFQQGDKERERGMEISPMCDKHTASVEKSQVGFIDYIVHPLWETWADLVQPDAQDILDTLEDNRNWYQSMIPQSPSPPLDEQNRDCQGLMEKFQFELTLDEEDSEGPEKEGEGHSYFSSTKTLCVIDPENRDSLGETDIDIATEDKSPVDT
Background: In qHTS, concentration-response curves come from the screen itself.

Test [10] is described as follows: Confirmation and Secondary Assay for Modulators of Hemoglobin Beta Chain Splicing at IVS2 654 locus (AID 910; active = well fitted curve in the direction sought with a large enough effect; an effect the other way counts as inactive or inconclusive;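 also: HeLa cells stably carrying EGFP split by mutant beta-globin IVS2-654 intron; per-well total GFP intensity by laser scanning cytometry after 2-day treatment; % of control where 0% means no effect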). The conditions noted are these: HeLa EGFP-654 splicing reporter, GFP fluorescence, 48 h; series mostly up to 38.3 µM. The gist of the method: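 Readout: per-well total peak green fluorescence (488 nm ex, 500–520 nm em) from objects 5–250 µm, reflecting correct splicing of an EGFP-654 reporter. Compounds were applied for 2 days at 37 °C to overnight-plated HeLa EGFP-654 cells; controls were DMSO and 500 nM IVS2-654 PNA.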

A short description of test [11]: Confirmation and Secondary Assay for Modulators of Hemoglobin Beta Chain Splicing at IVS2 705 locus (AID 930; active = well fitted curve in the direction sought with a large enough effect; an effect the other way counts as inactive or inconclusive;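 also: HeLa cells stably expressing the EGFP-705 splicing reporter; GFP fluorescence per well restored by corrected splicing of the IVS2-705 intron in EGFP; % of control where 0% means no effect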). The conditions noted are these: HeLa EGFP-705 splicing reporter, GFP fluorescence, 48 h; series mostly up to 38.3 µM. The gist of the method:
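Splice-correction reporter: EGFP cDNA split by beta-globin intron 2 bearing the 705 mutation, stably in HeLa. Compound incubation 2 days, 37C; fluorescent objects 5-250 µm summed per well.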

Test [12] deals with Ubiquitin carboxyl-terminal hydrolase 1 (Homo sapiens) (UniProt O94782). Description: Inhibitors of USP1/UAF1: Pilot qHTS (AID 504865; active = well fitted curve in the direction sought with a large enough effect; an effect the other way counts as inactive or inconclusive;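 also: rhodamine fluorescence freed from ubiquitin-rhodamine substrate followed over time; top concentration of the series differs between compounds; % is scaled to controls: 0 for no effect and ±100 for the full control effect; nearly all actives have a fitted effect of over 35% in size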). The conditions noted are these: purified USP1/UAF1, Ub-rhodamine cleavage fluorescence; series mostly up to 54.9 µM. The gist of the method:
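In 50mM HEPES pH 7.8 containing 0.5mM EDTA, 1mM TCEP, 0.1 mg/ml BSA and 0.01% Tween-20, 1nM USP1/UAF1 is exposed to compound for 15 min, then Ub-Rho (150nM final) is added and fluorescence is read over time.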

Test [13] in a line: Primary qHTS for small molecule stabilizers of the endoplasmic reticulum resident proteome: Secreted ER Calcium Modulated Protein (SERCaMP) assay (AID 1508630; active = well fitted curve in the direction sought with a large enough effect; an effect the other way counts as inactive or inconclusive; also: % is scaled to controls: 0 for no effect and ±100 for the full control effect). Particulars: SH-SY5Y GLuc-SERCaMP (Gaussia luciferase released on ER calcium loss) secretion, thapsigargin, luminescence; series mostly up to 38.4 µM. The gist of the method:
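GLuc-SERCaMP-expressing SH-SY5Y cells, pretreated 16 h with compound, are challenged with thapsigargin to empty ER calcium stores; after 4 h, coelenterazine is added directly to the medium and luminescence is imaged.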

In test [14] the target is Cytochrome P450 2C19 (Homo sapiens) (UniProt P33261). As to the kind of experiment: qHTS Assay for Inhibitors and Substrates of Cytochrome P450 2C19 (AID 899; active = well fitted curve in the direction sought with a large enough effect; an effect the other way counts as inactive or inconclusive; also: potency is read from the fitted curve at half-maximal effect; nearly all actives have a fitted effect of over 60% in size). The conditions noted are these: recombinant CYP2C19, luciferin-H EGE luminescence; series mostly up to 57.1 µM. The gist of the method: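 5nM enzyme + 10uM Luciferin-H EGE (=KM), 50mM KPO4; cpd pin-transferred, 10 min 37C; NADPH regen, 60 min 37C; stopped w/ luciferin detection reagent, 20 min; luminescence. Normalized to 57uM ketoconazole (AC100).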
Sequence of Cytochrome P450 2C19 (Homo sapiens) (P33261 whole entry, looked up): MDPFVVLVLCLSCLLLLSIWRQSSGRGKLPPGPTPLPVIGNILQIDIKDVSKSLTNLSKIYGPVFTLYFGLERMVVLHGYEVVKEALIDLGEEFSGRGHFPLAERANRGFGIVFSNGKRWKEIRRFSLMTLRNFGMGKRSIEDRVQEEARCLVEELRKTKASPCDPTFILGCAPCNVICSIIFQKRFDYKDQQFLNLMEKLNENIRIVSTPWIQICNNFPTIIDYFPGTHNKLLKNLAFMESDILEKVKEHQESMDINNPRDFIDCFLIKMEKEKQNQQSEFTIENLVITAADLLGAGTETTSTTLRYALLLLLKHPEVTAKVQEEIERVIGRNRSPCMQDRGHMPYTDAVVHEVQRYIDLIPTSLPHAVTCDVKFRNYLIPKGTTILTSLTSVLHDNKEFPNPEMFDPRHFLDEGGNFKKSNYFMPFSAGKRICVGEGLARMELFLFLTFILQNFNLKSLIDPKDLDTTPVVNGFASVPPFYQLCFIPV

The target in test [15] is Dual specificity protein kinase CLK4 (Homo sapiens) (UniProt Q9HAZ1). As to the kind of experiment: qHTS Assay for Inhibitors of CDC-like Kinase 4 (ADP-FP Assay) (AID 1795; active = well fitted curve in the direction sought with a large enough effect; an effect the other way counts as inactive or inconclusive;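 also: recombinant human CLK4 phosphorylating RS repeat peptide at 1 µM ATP; % is scaled to controls: 0 for no effect and ±100 for the full control effect; nearly all actives have a fitted effect of over 60% in size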). Particulars: Transcreener ADP fluorescence polarization; series mostly up to 50 µM. Summed up:
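Clk4 6.25 nM; RS peptide 100 uM; ATP 1 uM; 25 mM Tris pH 7.5, 10 mM MgCl2; 1 h reaction. ADP detected via antibody/orange tracer FP displacement; TG003 positive control.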

In test [16] the target is Cytochrome P450 3A4 (Homo sapiens) (UniProt P08684). As to the kind of experiment: qHTS Assay for Activators of Cytochrome P450 3A4 (AID 885; active = well fitted curve in the direction sought with a large enough effect; an effect the other way counts as inactive or inconclusive; also: nearly all actives have a fitted effect of over 65% in size). Particulars: recombinant CYP3A4, Luciferin-PPXE luminescence, 60 min; series mostly up to 57.1 µM. The gist of the method: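 Human CYP3A4 (20 nM) with Luciferin-PPXE at 25 uM (its KM) in 200 mM KPO4; 10 min compound preincubation, then NADPH regeneration and 60 min reaction at RT. Luciferin read by luminescence; normalized to 57 uM ketoconazole full inhibition.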

Test [17] has as its target Cytochrome P450 2D6 (Homo sapiens) (UniProt P10635). Description: qHTS Assay for Inhibitors and Substrates of Cytochrome P450 2D6 (AID 891; active = well fitted curve in the direction sought with a large enough effect; an effect the other way counts as inactive or inconclusive; also: potency is read from the fitted curve at half-maximal effect; nearly all actives have a fitted effect of over 60% in size). The conditions noted are these: recombinant CYP2D6, luciferin-ME EGE luminescence; series mostly up to 57.1 µM. Summed up:
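Human CYP2D6 (5 nM) with 30 uM Luciferin-ME EGE (at Km) in 100 mM KPO4, compound preincubated 10 min, then NADPH regeneration system for 60 min at room temperature. Luciferin read by luminescence; normalized to 1.43 uM quinidine.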

Sequence of Cytochrome P450 1A2 (Homo sapiens) (P05177 whole entry, looked up): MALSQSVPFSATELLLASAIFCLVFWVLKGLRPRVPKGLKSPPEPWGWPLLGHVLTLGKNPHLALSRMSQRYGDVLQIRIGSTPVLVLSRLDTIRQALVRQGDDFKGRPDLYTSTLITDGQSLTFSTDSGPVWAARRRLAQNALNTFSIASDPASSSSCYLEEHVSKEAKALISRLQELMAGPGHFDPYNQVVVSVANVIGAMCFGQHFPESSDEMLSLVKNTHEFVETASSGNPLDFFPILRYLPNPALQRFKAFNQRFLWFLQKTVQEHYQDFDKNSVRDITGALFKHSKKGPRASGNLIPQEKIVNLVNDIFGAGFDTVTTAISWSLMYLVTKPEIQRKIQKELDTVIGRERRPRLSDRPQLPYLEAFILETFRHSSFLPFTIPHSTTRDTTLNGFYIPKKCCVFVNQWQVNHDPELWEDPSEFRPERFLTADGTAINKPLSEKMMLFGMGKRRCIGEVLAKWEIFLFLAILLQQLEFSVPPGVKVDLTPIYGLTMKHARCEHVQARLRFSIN
Sequence of Ubiquitin carboxyl-terminal hydrolase 1 (Homo sapiens) (O94782 whole entry, looked up): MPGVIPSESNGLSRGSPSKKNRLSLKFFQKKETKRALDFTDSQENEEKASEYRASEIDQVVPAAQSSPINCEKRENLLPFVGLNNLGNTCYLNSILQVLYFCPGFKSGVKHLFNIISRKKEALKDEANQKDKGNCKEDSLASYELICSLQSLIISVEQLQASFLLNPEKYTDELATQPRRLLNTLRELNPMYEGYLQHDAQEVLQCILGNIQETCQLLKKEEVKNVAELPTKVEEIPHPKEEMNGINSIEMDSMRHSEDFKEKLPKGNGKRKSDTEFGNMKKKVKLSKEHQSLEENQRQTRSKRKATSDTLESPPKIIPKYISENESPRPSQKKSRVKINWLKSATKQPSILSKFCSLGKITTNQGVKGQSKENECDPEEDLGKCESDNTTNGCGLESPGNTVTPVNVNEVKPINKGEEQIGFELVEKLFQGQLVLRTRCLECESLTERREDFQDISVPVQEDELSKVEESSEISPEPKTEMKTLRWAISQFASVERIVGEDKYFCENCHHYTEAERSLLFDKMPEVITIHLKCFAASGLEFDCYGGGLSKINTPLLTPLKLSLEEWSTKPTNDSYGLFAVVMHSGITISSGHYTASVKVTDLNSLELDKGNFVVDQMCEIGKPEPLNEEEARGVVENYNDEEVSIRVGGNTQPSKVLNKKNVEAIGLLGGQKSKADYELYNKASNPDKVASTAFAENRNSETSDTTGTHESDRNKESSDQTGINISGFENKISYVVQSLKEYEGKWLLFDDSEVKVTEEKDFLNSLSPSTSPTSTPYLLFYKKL
Sequence of Dual specificity protein kinase CLK4 (Homo sapiens) (Q9HAZ1 whole entry, looked up): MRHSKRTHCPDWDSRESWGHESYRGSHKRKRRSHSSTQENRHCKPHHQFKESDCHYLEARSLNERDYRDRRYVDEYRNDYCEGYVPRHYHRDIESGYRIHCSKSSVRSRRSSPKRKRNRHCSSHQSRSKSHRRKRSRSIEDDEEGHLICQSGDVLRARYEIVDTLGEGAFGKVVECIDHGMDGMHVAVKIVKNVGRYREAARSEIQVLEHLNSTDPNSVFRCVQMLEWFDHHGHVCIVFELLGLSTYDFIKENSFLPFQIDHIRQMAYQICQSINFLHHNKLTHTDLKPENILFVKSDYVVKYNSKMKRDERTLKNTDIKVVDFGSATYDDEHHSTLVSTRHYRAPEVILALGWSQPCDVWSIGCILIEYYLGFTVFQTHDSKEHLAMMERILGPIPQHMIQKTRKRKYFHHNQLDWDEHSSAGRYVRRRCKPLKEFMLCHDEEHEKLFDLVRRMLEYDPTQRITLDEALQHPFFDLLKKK
Sequence of Cytochrome P450 2D6 (Homo sapiens) (P10635 whole entry, looked up): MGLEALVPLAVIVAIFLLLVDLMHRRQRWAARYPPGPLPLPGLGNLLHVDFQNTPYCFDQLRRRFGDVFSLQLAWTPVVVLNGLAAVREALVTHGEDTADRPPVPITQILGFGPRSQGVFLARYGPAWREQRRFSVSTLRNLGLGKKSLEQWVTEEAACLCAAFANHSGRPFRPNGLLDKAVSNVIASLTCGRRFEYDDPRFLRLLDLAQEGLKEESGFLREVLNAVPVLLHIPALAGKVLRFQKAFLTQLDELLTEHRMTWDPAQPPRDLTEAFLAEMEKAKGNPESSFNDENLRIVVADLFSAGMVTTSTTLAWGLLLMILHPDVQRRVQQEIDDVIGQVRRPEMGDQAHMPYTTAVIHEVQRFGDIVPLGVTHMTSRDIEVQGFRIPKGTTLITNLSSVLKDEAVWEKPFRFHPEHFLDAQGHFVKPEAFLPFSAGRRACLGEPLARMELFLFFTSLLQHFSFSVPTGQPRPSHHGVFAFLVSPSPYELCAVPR

Take `CC(=O)NCCNc1ncnc2ccc(-c3ccc(C(=O)N(C)C)cc3)cc12`: the Potency in [1] was > 11.4 µM; in [3], 25.1 µM (active); in [6], > 46 µM; in test [7], > 46 µM. In addition, the activity change, negative = inhibition in [2] was -14.6%; in test [4] it was -1.21%. Moreover, in test [5], the activity, negative = inhibition is -0.482%. For the same molecule, the Potency entry in [8], in test [9], in test [10] and in test [12] was “inactive” throughout. In addition, the molecule was called inactive in test [11] and in test [13].
Take `O=c1c(-c2ccccc2)nc2cncnc2n1C1CC1`: the Potency in test [1] is > 11.4 µM; in [3], 2 µM (active); in test [6], > 9.22 µM; in test [7], > 46 µM. Besides, the activity change, negative = inhibition in test [2] was -14.9%; in test [4], 6.76%. Besides, the activity, negative = inhibition in [5] is 8.37%. In addition, the Potency result in [8] was “inactive”. In test [13], the outcome was inactive.
For `FC(F)(F)c1ccccc1-c1cc(NCc2cccs2)ncn1`, the activity change, negative = inhibition in [2] is -3.47%; in test [4] it was -14.8%. The Potency in test [3] is 3.98 µM (active); in test [6], > 46 µM; in test [7] it was > 46 µM; in [14], 0.794 µM (active). The activity, negative = inhibition in test [5] is 5.97%. For the same molecule, the Potency entry in test [8], in [9], in test [15] and in test [12] was “inactive” throughout. Besides, the result in test [13] was inactive.
On to `CN(C)Cc1ccccc1-c1nccc(NC2CC2)n1`, for which the Potency in [1] is > 11.4 µM; in test [3], 1.58 µM (active); in test [6], > 46 µM; in [7], > 46 µM; in test [17] it was 0.631 µM (active). Moreover, the activity change, negative = inhibition in test [2] is -4.26%; in test [4] it was 1.25%. The activity, negative = inhibition in [5] is 5.09%. Besides, the Potency result in [8], in test [9], in test [16], in test [10] and in test [12] was “inactive” throughout. In addition, the outcome in test [11] and in test [13] was inactive.
In the case of `CN(C)C(=O)c1ccc(-c2ccc3ncnc(N4CCNCC4)c3c2)cc1`, the Potency in [1] is > 11.4 µM; in test [6], > 46 µM; in test [7], > 46 µM. For the same molecule, the figures for the activity change, negative = inhibition in test [2] and in test [4] were -26.4% and 4.61%, respectively. Also, the Potency entry in test [3], in [8], in [9] and in test [12] was “inactive” in each case. The activity, negative = inhibition in test [5] was -3.14%. Further, the outcome in test [13] was inactive.
With `CN(C)C(=O)c1ccc(-c2nc(N(C)Cc3ccco3)c3ccccc3n2)cc1`, the Potency in test [1] is > 11.4 µM; in test [3] it was 7.94 µM (active); in test [6], > 46 µM; in test [7], > 46 µM. The figures for the activity change, negative = inhibition in test [2] and in [4] were -14.5% and 18.1%, respectively. In addition, the activity, negative = inhibition in test [5] was 3.3%. The Potency result in test [8], in [10] and in [12] was “inactive” each time. Further, the outcome in [11] and in test [13] was inactive.
